This is an account of results in PubChem BioAssay AID743449 (Broad Institute, 2014).

Among all 9,900 compounds or so, about 90 (0.9%) were called active. Not shown: some 2% with an inconclusive outcome. The sample holds actives, similar compounds and a random draw of the others, so the mix is not that of the screen. A number with no mark means an inactive call.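 Rule for the calls: active = mean normalized replicate activity at least 50 and at least half of replicates each reaching 50; inconclusive = only one of the two criteria met; inactive = neither criterion met.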

This test can be described thus: reduction of CTGF mRNA in DLD1 cells – DLD1 colon cancer cells, RT-qPCR, single point, primary screen (AID 743449).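 Note: 0% = neutral control wells and 100% = dasatinib control wells; higher means stronger suppression of CTGF expression like dasatinib.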 Particulars: 24 h, at 12.5 µM, active compounds read high.
As for `Cc1ccccc1-c1ccc([C@@H]2[C@H](CO)N3CCCCN(S(=O)(=O)Cc4ccccc4)C[C@@H]23)cc1`, the inhibition was 26%.
The value for `Cc1cccc(S(=O)(=O)N[C@@H]2CC[C@@H](CCNC(=O)Nc3cc(F)ccc3F)O[C@H]2CO)c1` was -12.4%; that for `O=C(CN1CCOCC1)N[C@@H]1CC[C@@H](CCn2cc(C3CC3)nn2)O[C@H]1CO` was -8.58%.
The value for `CN1CCN(C(=O)C[C@@H]2CC[C@H]3[C@@H](COc4ccc(NC(=O)C5CCOCC5)cc4C(=O)N3C)O2)CC1` was 51.1% (active).
The value for `CN1CCN(C(=O)C[C@H]2CC[C@@H]3[C@@H](COc4ccc(NC(=O)C5CCOCC5)cc4C(=O)N3C)O2)CC1` was 27.7%.
`O=C1C[C@H](c2ccccc2)C(=O)N[C@H](c2ccccc2)C/C=C\C[C@H](c2ccccc2)N1`: the inhibition was -5.88%.
The value for `Cc1ccc(S(=O)(=O)Nc2ccc3c(c2)CC(=O)N([C@H](C)CO)C[C@@H](C)[C@@H](CN(C)S(=O)(=O)c2ccccc2)O3)cc1` was 57.6% (active).
The value for `CN1C(=O)c2cc(NC(=O)NCc3ccccc3)ccc2OC[C@@H]2O[C@@H](CC(=O)NCC3CCCCC3)CC[C@H]21` was -20.9%; that for `C/C=C/c1ccc([C@H]2[C@@H](CO)N(C(=O)Nc3ccccc3F)[C@H]2C#N)cc1` was 23.1%.
The result for `Cc1ccc(S(=O)(=O)Nc2ccc3c(c2)C(=O)N([C@@H](C)CO)C[C@@H](C)[C@H](CN(C)S(=O)(=O)c2cccs2)OCCCC[C@H](C)O3)cc1` reads -3.15%; that for `O=C1CCCCn2nncc2COC[C@H](Cc2ccccc2)N1`, -21.7%; that for `COc1ccc2c3c([nH]c2c1)[C@H](CO)NCC31CCN(C(=O)Cc2cccnc2)CC1`, 51% (active).
With `CCCN1C[C@H](C)[C@@H](OC)CN(C)C(=O)c2cc(NS(=O)(=O)c3ccccc3)ccc2OC[C@H]1C`, the inhibition was 2.69%.
As for `O=C(C[C@H]1CC[C@H]2[C@@H](COC[C@@H](O)CN2C(=O)c2cccnc2)O1)NCC1CC1`, the inhibition was 6.53%.
`O=C(C1CCOCC1)N1CC2(C1)[C@H](c1ccccc1)[C@@H](CO)N2C(=O)CC1CC1`: the inhibition is -35.8%.
The result for `CCCNC(=O)N1[C@H](C#N)[C@H](c2ccc(C#Cc3cccc(F)c3)cc2)[C@H]1CO` reads 12.2%.
The value for `CC(C)c1cccc(NC(=O)C[C@H]2CC[C@H]3[C@@H](COc4ccc(NC(=O)NCc5ccccc5)cc4C(=O)N3C)O2)c1` was 22.2%.
The result for `Cc1ccccc1-c1ccc([C@H]2[C@@H](CO)N3CCCCN(S(=O)(=O)Cc4ccccc4)C[C@@H]23)cc1` reads 66% (active); that for `C[C@H]1CC=CC[C@H](c2ccc(F)cc2)NC(=O)[C@@H](Cc2ccccc2)N(C)C(=O)c2ccccc2O1` (mixture of isomers), -32.9%.
In the case of `C[C@@H]1CN([C@@H](C)CO)S(=O)(=O)c2ccc(C#Cc3cccc(F)c3)cc2O[C@@H]1CN(C)S(=O)(=O)c1cn(C)cn1`, the inhibition is 40.9%.
The result for `CCc1nc(N2[C@H](CO)[C@@H](c3ccccc3-c3ccc(F)cc3)[C@@H]2C#N)sc1C` reads 55.4% (active).
The value for `C[C@H](CO)N1C[C@H](C)[C@H](CN(C)C(=O)Nc2ccc3c(c2)OCO3)Oc2c(NC(=O)c3nc4ccccc4s3)cccc2C1=O` was 14.1%; that for `C[C@@H]1CN([C@H](C)CO)C(=O)CCCn2nncc2CO[C@H]1CN(C)C(=O)c1cc(-c2ccccc2)on1` was -10.9%; that for `CS(=O)(=O)N1CC(=O)N2[C@H](C1)[C@@H](c1ccc(C#Cc3ccc(F)cc3)cc1)[C@@H]2CO` was 63.2% (active).
The value for `C[C@@H]1CN([C@@H](C)CO)C(=O)c2ccccc2-c2ccccc2CO[C@H]1CN(C)C(=O)Nc1cccc(C(F)(F)F)c1` was 64.7% (active); that for `CNC[C@@H]1OCCCC[C@H](C)Oc2ccc(NS(=O)(=O)c3ccc(F)cc3)cc2C(=O)N([C@@H](C)CO)C[C@H]1C` was -4.63%; that for `COCC(=O)Nc1ccc2c(c1)[C@H]1C[C@@H](CC(=O)N3CCOCC3)O[C@H](CO)[C@H]1O2` was -2.81%.
Consider `O=C(Nc1ccc(-c2ccccc2)cc1)[C@H]1[C@H](CO)[C@H]2Cn3c(cccc3=O)[C@H]2N1CC1CCOCC1`, for which the inhibition is 14.4%.
The value for `CCc1nc(N2[C@H](CO)[C@H](c3ccccc3-c3ccc(F)cc3)[C@@H]2C#N)sc1C` was -17.7%.
Take `C/C=C/c1ccc([C@@H]2[C@@H](CO)N(CC3CCCC3)C23CN(S(=O)(=O)CC)C3)cc1`: the inhibition was -26.7%.
Regarding `O=C(c1ccccc1F)N1CC[C@H]2[C@H](CO)Nc3ccc(Br)cc3[C@H]21`, the inhibition was -3.54%.
The value for `COc1ccc(CN(C)C[C@@H]2OCCCC[C@@H](C)Oc3ccc(NC(=O)C4CCCCC4)cc3C(=O)N([C@H](C)CO)C[C@@H]2C)cc1` was -11.6%; that for `Cc1ccc(S(=O)(=O)Nc2ccc3c(c2)C(=O)N([C@H](C)CO)C[C@@H](C)[C@H](CN(C)S(=O)(=O)c2cccs2)OCCCC[C@@H](C)O3)cc1` was 57.5% (active).
The value for `Cc1cccc(-c2ccc([C@@H]3[C@@H](CO)N4CCCCN(S(=O)(=O)c5ccccc5F)C[C@H]34)cc2)c1` was 15.5%; that for `OC[C@@H]1[C@@H](c2ccc(-c3cccnc3)cc2)[C@H]2CN(Cc3ccccn3)CCCCN12` was -1.92%.
The result for `C[C@H](CO)N1C[C@H](C)[C@H](CN(C)Cc2ccc3c(c2)OCCN3C)OCc2ccccc2-c2ccccc2C1=O` reads -137%.
Turning to `C[C@H]1CN([C@@H](C)CO)C(=O)c2c(c3ccccc3n2C)-c2ccccc2CO[C@@H]1CN(C)S(=O)(=O)c1ccc([N+](=O)[O-])cc1`, the inhibition is 23.9%.
The value for `CCS(=O)(=O)Nc1ccc2c(c1)C(=O)N(C)[C@H]1CC[C@H](CC(=O)NCc3ccc(OC)cc3)O[C@@H]1CO2` was -27.1%.
The result for `C[C@H](CO)N1C[C@H](C)[C@@H](CN(C)S(=O)(=O)c2ccc([N+](=O)[O-])cc2)OCc2ccccc2-c2c(n(C)c3ccccc23)C1=O` reads 63.8% (active); that for `C[C@@H]1CCCCO[C@H](CN(C)Cc2ccc(C(=O)O)cc2)[C@@H](C)CN([C@@H](C)CO)C(=O)c2cc(N(C)C)ccc2O1`, -1.12%; that for `CCCNC[C@@H]1[C@@H](c2ccc(C3=CCCCC3)cc2)[C@@H](CO)N1C(=O)C1CCC1`, -79.5%.
